# Rows were chosen to be rich in hits. Some 2.4% of all compounds tested hit in one or more screens of this group.
# D2 ag-1: agonists of human D2 dopamine receptor; P14416; activation, % at 2 µM; AID 485358; HEK293 T-REx D2 cells, calcium flux agonist mode; 0.53% of 340,000 active;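 active = activation over 3 SD above normal in the single-dose calcium agonist read, cut at about 30% in these data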; also: 0% is about no effect
# Target sequence (P14416 whole entry, looked up): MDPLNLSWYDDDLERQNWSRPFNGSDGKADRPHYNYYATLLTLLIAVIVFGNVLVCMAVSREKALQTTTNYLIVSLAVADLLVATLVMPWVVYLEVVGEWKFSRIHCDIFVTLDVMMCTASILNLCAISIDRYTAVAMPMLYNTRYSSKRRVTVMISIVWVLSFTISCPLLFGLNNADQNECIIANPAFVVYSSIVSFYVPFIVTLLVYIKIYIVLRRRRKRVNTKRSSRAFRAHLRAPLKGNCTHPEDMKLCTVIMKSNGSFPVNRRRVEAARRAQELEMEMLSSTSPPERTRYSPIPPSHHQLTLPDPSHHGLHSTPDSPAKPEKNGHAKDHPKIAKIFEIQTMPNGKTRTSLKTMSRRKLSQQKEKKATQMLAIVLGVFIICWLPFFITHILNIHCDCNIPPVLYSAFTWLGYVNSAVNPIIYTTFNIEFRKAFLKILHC
#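 Tetracycline-induced HEK293 T-REx cells with force-coupled D2 receptor, plated overnight at 30 C, loaded with no-wash calcium dye. After a 10 s baseline, compound was pin-added and calcium flux read kinetically for 180 s; calcium rises flagged agonists.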
# D2 PAM-1: D2 dopamine receptor (human) potentiation | 0.34% of 340,000 active | HEK293 T-REx D2, calcium flux, EC20 dopamine potentiation | P14416 | potentiation, % at 10 µM;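 active = potentiation over 3 SD above the plate norm, cut at about 30% in these data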; also: 0% is about no effect
#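 Potentiation of an EC20 dopamine calcium response measured kinetically over 180 s, after a preceding 180 s compound-only read flagging agonists. Cells: inducible Hek293 Trex D2 line, 4000/well, cultured overnight at 30 C before dye loading.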
# D2 ag-2: human D2 receptor agonism in beta-arrestin assay | P14416 | activation, % (no concentration beside the values) | DiscoveRx PathHunter D2 beta-arrestin, luminescence, 90 min; 100% = 57 uM dopamine signal | 0.084% of 360,000 active; in the data active = activation above about 40%; inconclusive = between about 15% and that limit
#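 Agonist mode: compounds alone added to overnight-plated D2 PathHunter cells for 90 min at 37 C, with 57 uM final dopamine (EC100) defining full response. Beta-arrestin recruitment detected by chemiluminescent reagent, read after 1 h at ambient temperature.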
# D2 antag: D2 dopamine receptor (human) antagonism; 2% of 340,000 active; HEK293 TREx D2 cells, calcium flux, dopamine EC80; inhibition, % at 10 µM; P14416; in the data active = inhibition above about 30%; inactive = below that, where a call was filed; also: 0% is about no effect
#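 HEK293 T-REx D2 cells, tet-induced, calcium dye no-wash. Cpd pintool add, 180 s kinetic, then EC80 DA, 180 s kinetic. Ca flux read.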
# D2 PAM-2: positive allosteric modulators of human D2 dopamine receptor; P14416; DiscoveRx D2 beta-arrestin cells, luminescence, 90 min; 100% = 57 uM dopamine signal; potentiation, % (concentration not given with the values); 0.23% of 360,000 active; AID 624464; in the data active = potentiation above about 50%; inconclusive = mostly about 30% to 49%
#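 D2 cells co-treated with compound plus 50 nM dopamine (EC20) for 90 min at 37 deg C to detect potentiation. Beta-arrestin recruitment was read as enzyme-fragment luminescence after 1 h at ambient temperature. Full response was set by 57 uM dopamine.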
# Numbers without * were called inactive; ? = inconclusive; · = not tested or not shown.
SMILES,D2 ag-1,D2 PAM-1,D2 ag-2,D2 antag,D2 PAM-2
CCCS(=O)(=O)N1CCC(N2CCN(Cc3ccc(F)cc3)C(=O)C2=O)CC1,1.3,·,·,·,·
COc1cc(NC(=O)c2ccccc2OCc2ccccc2)cc(OC)c1OC,-1.0,-7.2,-0.5,-3.6,55.6*
COC(=O)CCC(=O)OC1(C)C(=O)C=C2C=C(C3CC3)N(Cc3ccc4c(c3)OCO4)C=C2C1=O (centres undefined),-0.5,18.9,8.7,-4.7,72.6*
COc1cccc(N2CC(NC(=O)/C=C\c3ccc4c(c3)OCO4)CC2=O)c1 (centres undefined),-0.2,10.5,·,·,·
CCOc1ccc(NC(=O)CCn2c(=O)c3cccn3c3cccnc32)cc1,-0.7,2.6,·,·,·
Cc1c(OCC(=O)N[C@@H](CSCc2ccccc2)C(=O)O)ccc2c3c(c(=O)oc12)CCC3,0.1,17.3,1.5,30.7*,-5.1
Cn1c(NCCO)nc2c(c1=O)C1(CCCCC1)Cc1ccccc1-2,1.8,-7.8,-6.3,67.7*,-14.8
COc1cc2c(cc1NC(=O)CN1CCN(S(=O)(=O)c3ccc(C)cc3)CC1)oc1ccccc12,0.4,-0.9,-0.9,41.8*,1.3
CC1CCc2sc(C(=O)NC3CCN(Cc4ccccc4)CC3)cc2C1 (centres undefined),1.2,-30.4,-1.9,83.4*,-6.0
O=[N+]([O-])c1ccc(C[n+]2ccc(Cc3ccccc3)cc2)cc1,-0.3,-0.7,13.2,2.7,10.0
COc1ccccc1-c1oc2ccccc2c1C#CC(C)(C)O,0.4,-18.1,-1.9,52.4*,-7.2
COc1cc(NC(=O)c2c(-c3ccc(C)cc3)nnc3ccccc23)cc(OC)c1OC,-0.5,·,·,·,·
COc1cc(/C=N/NC(=O)C(=O)NCc2cccnc2)ccc1O,-1.3,-20.1,-4.2,5.9,-16.4
CN(C)S(=O)(=O)c1cccc(NC(=O)CNc2cccc(S(=O)(=O)N3CCCCC3)c2)c1,·,·,-2.4,·,-13.5
COc1ccc(N(C(=O)c2ccccc2OC(C)=O)C(C)C2CC2)cc1 (centres undefined),-0.7,-25.4,-1.9,30.5*,-4.2
CCOC(=O)c1cc(S(=O)(=O)N2CCN(c3ccccc3OC)CC2)[nH]n1,-0.5,1.7,·,·,·
CCOc1ccccc1NC(=O)CSc1nc2ccccc2nc1Cc1ccc(C)cc1,-1.5,-8.2,·,·,·
CC(=O)c1cccc(N(CC(=O)Nc2ccccc2F)S(C)(=O)=O)c1,0.3,-12.1,-2.2,46.2*,1.2
Cc1ccc(Nc2ccccc2)cc1,-0.5,1.7,-2.3,40.5*,-14.2
CC(=O)Nc1ccc(NC(=O)CCn2cnnn2)cc1,1.3,0.8,1.3,-23.4,2.2
COc1ccc(-n2c(CN3CCN(c4ccccn4)CC3)nc3ccc([N+](=O)[O-])cc3c2=O)c(OC)c1,35.9*,-6.4,-0.1,6.3,-7.6
Cn1c(Cc2ccccc2)nnc1SCC(=O)N1CCOCC1,0.8,2.8,-2.1,-23.4,-3.1
COc1ccc(C(CNC(=O)C(C)(C)Oc2ccc(Cl)cc2)N2CCCC2)cc1 (centres undefined),0.5,-24.2,-0.7,97.3*,-36.9
Cc1oc(-c2cccc(Cl)c2)nc1CS(=O)(=O)CC(=O)NC(C)CCc1ccccc1 (centres undefined),0.5,-3.1,·,·,·
O=C(Nn1c(COc2ccccc2)nc2ccccc2c1=O)C(Cl)(Cl)Cl,0.6,-3.7,-4.3,1.1,-10.8
SMILES,D2 ag-1,D2 PAM-1,D2 ag-2,D2 antag,D2 PAM-2
Clc1cccc(Nc2ncnc3ccc(Br)cc23)c1,0.4,6.8,1.4,-6.7,-14.1
CSC1=NSC2=NC(=O)/C(=C\c3cccs3)C(=N)N12,0.1,-5.2,-3.8,3.9,1.0
COc1ccc(NC(=O)C2CCCN(c3c4c(nc5ncnn35)CCC4)C2)cc1 (centres undefined),0.4,8.8,-1.7,-7.3,-5.4
O=C(c1ccco1)N(Cc1ccccc1)Cc1ccccn1,-0.8,13.7,1.2,56.6*,-5.4
CCOc1ccc(C2=C(C(=O)CC)Sc3nncn3N2C(=O)CC)cc1,0.8,-6.6,·,·,·
Cc1cc(C)cc(C(=O)N2CC(=O)Nc3ccccc32)c1,-1.0,11.2,0.3,-14.6,-10.2
COc1cc(N)ccc1NC(=O)c1cccs1,0.1,8.6,8.7,11.4,78.8*
NC(=O)c1c(NC(=O)c2ccccc2)sc2c1CCN(Cc1ccccc1)C2,44.0*,-6.9,-1.0,6.5,-7.4
COc1ccc(S(=O)(=O)N2CCOCC2)cc1NC(=O)CN1C(=O)NC2(CCC(C)CC2)C1=O (centres undefined),·,·,-1.2,·,-16.3
COc1ccc(C2CN=NC23CCCc2ccccc2C3=O)cc1 (centres undefined),-1.0,-5.5,4.3,-17.6,63.9*
CCc1ccc(NC(=O)c2ccc3c(=O)n4c(nc3c2)CCCCC4)cc1,-0.1,-1.3,4.5,17.7,-10.0
CCSc1nc2n(n1)C(c1ccc(CC)cc1)C(C(=O)Nc1ccccc1OC)=C(C)N2 (centres undefined),-0.2,4.9,·,·,·
O=C1CC(=O)Nc2cc(S(=O)(=O)Nc3cccc(C(F)(F)F)c3)ccc2N1,0.2,1.3,1.6,30.5*,8.2
CC(=O)OC[C@@H]1CN(Cc2ccccc2)C[C@H](n2cnc3c(N(C)C(C)C)ncnc32)O1,·,·,-3.4,·,-10.1
COc1ccc(NC(=O)c2ccccc2N(Cc2ccccc2)S(C)(=O)=O)cc1OC,-0.4,37.1*,2.1,-4.6,-1.9
Cc1ccc(S(=O)(=O)c2cn(CC(=O)Nc3cccc(C)c3)c3cc4c(cc3c2=O)OCO4)cc1,1.1,-17.2,·,·,·
Cc1ccsc1/C=N/NC(=O)c1ccc2ccccc2c1,0.5,-21.4,-2.4,41.4*,-17.2
CCc1ccc(-c2nc(CS(=O)CC(=O)NCCCN3CCC(C)CC3)c(C)o2)cc1 (centres undefined),0.4,-9.2,-6.9,30.3*,-24.0
CCCNC(=O)C[C@@H]1C[C@H]2c3cc(NC(=O)c4ccc5c(c4)OCO5)ccc3O[C@H]2[C@@H](CO)O1,·,·,-3.7,·,4.2
O=C(O)CCC(=O)CCC(=O)c1ccccc1,0.4,-8.1,0.5,34.6*,-3.1
CN1C(=O)/C(=C/c2ccc(OC(=O)c3ccco3)cc2)SC1=S,-3.0,1.6,0.4,-13.3,-20.8
CCCCn1c(SCC(=O)c2ccc(O)cc2O)nc2cc(S(N)(=O)=O)ccc21,0.6,-5.3,-2.5,31.6*,-5.3
CNCCC=C1c2ccccc2CCc2ccccc21,1.6,-26.6,-6.2,42.3*,-35.4

# Bioassay records from PubChem.
